Measured values published in article PMC4336329 (PLoS ONE, 2015).
In all, about 310,000 compounds went through this assay and about 14,000 (4.5%) showed an effect of 50% or more. The effect is printed as a negative number. Shown is part of a subset that was picked to be rich in strong results.

The compounds below were run against human ether-à-go-go-related gene (hERG) potassium channel (human, UniProt Q12809) (assay: primary screen, population patch clamp on CHO cells stably expressing hERG; higher = less effect of the substance).
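Further: peak tail current of the secondary pulse compared with the same well before compound.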

human ether-à-go-go-related gene (hERG) potassium channel, sequence (Q12809 whole entry, looked up): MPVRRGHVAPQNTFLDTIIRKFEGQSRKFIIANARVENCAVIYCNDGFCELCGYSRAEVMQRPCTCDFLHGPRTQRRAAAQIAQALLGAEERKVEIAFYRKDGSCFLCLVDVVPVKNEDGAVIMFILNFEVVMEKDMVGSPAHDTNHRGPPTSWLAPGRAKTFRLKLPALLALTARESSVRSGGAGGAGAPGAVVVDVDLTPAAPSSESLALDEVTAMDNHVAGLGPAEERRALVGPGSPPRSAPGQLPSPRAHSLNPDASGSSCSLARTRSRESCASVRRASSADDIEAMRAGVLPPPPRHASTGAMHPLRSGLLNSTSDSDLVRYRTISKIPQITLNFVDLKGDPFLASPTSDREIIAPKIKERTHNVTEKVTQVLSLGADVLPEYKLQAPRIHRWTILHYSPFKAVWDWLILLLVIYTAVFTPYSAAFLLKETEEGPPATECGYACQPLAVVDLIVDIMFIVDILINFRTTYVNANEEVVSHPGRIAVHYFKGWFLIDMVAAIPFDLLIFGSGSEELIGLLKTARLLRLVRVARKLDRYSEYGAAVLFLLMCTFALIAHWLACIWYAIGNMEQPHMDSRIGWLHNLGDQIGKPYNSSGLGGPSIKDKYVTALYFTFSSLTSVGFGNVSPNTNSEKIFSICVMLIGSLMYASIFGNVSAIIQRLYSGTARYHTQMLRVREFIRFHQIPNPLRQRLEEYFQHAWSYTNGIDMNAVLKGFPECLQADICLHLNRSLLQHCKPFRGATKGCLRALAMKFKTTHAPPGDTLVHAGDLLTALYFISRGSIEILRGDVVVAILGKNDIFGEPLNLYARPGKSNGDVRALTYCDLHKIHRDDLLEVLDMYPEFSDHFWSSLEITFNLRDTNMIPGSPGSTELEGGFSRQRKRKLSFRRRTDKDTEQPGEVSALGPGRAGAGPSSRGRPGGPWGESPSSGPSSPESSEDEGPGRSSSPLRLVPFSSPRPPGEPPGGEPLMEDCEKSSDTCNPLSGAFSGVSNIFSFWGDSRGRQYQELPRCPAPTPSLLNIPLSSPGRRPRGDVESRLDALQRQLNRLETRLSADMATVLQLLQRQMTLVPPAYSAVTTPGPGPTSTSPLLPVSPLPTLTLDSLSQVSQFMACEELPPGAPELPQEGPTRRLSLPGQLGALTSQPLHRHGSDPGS

Q: For `CCN(CC)c1ccc(/C=N/O)cc1`, which “hERG current change (%, negative = inhibition) at 10uM” value is on record?
A: 18.3%

Q: `Cc1sc2ccccc2[n+]1CC(=O)c1ccccc1.[Br-]` was tested. Which “hERG current change (%, negative = inhibition) at 10uM” value did it give?
A: 18.7%

Q: How did the “hERG current change (%, negative = inhibition) at 10uM” value turn out when `CN1C(=O)C(C)(C)c2cc(S(=O)(=O)N3CCN(c4ccccc4F)CC3)ccc21` was run?
A: -3.03%

Q: `CCc1ccc(NC(=O)[C@@H](NC(=O)[C@@H]2Cc3ccccc3CN2)C(C)CC)cc1` (stereo partly shown) was tested. Which “hERG current change (%, negative = inhibition) at 10uM” value did it give?
A: -13.6%

Q: How did the “hERG current change (%, negative = inhibition) at 10uM” value turn out when `Cn1c(=O)c2c(nc(Br)n2CC(=O)c2cccs2)n(C)c1=O` was run?
A: -6.03%

Q: Which “hERG current change (%, negative = inhibition) at 10uM” value does the source give for `CN(C)C(C)(C)C#CCCCCC#CC(C)(C)N(C)C` here?
A: 16.5%

Q: Which “hERG current change (%, negative = inhibition) at 10uM” value does the source give for `COc1ccc(OCCOCCOc2ccc(C)cc2[N+](=O)[O-])cc1` here?
A: -22.4%

Q: For `O=C(c1cccs1)N(Cc1ccc(Cl)cc1)C1CCS(=O)(=O)C1` (stereo not shown), which “hERG current change (%, negative = inhibition) at 10uM” value is on record?
A: -41.9%

Q: For `O=C(CSc1ccccc1)NCC1(N2CCCCC2)CCCCC1`, which “hERG current change (%, negative = inhibition) at 10uM” value is on record?
A: -0.798%

Q: With `CCn1c(SCC(=O)Nc2nc(C)c(C)s2)nnc1-c1cccs1` as the compound, how does the “hERG current change (%, negative = inhibition) at 10uM” value read?
A: -73.4%

Q: `COc1ccc(C2c3ccc4ccccc4c3Oc3ncn(Cc4ccco4)c(=N)c32)cc1OC` (stereo not shown) was tested. Which “hERG current change (%, negative = inhibition) at 10uM” value did it give?
A: -62.9%

Q: How did the “hERG current change (%, negative = inhibition) at 10uM” value turn out when `CCC(C)(C)n1nnnc1C(c1ccccc1OC)N1CCN(C(=O)c2ccco2)CC1` (stereo not shown) was run?
A: -32.6%

Q: With `O=C1CC(C(F)(F)C(F)(F)C(F)(F)F)=Nc2ccccc2N1` as the compound, how does the “hERG current change (%, negative = inhibition) at 10uM” value read?
A: -15.1%

Q: With `CCOC(=O)C1CCN(C(=O)Cn2cnc3sc(C)c(S(=O)(=O)N4CCCCC4)c3c2=O)CC1` as the compound, how does the “hERG current change (%, negative = inhibition) at 10uM” value read?
A: -35.5%

Q: How did the “hERG current change (%, negative = inhibition) at 10uM” value turn out when `CC(C)N(C(=O)Cn1c(SCC(=O)Nc2nccs2)nc2ccccc21)C(C)C` was run?
A: 12.6%

Q: For `O=C(CCNC(=O)c1ccc(Cl)cc1)Nc1cccc(S(=O)(=O)N2CCCCC2)c1`, which “hERG current change (%, negative = inhibition) at 10uM” value is on record?
A: -46%

Q: How did the “hERG current change (%, negative = inhibition) at 10uM” value turn out when `CN(Cc1ccccc1NS(=O)(=O)c1ccc2ccccc2c1)C1CCCCC1.Cl` was run?
A: 7.73%

Q: With `CC(C)c1ccc(OCC(O)CN2CCN(c3ccccc3)CC2)cc1.Cl` (stereo not shown) as the compound, how does the “hERG current change (%, negative = inhibition) at 10uM” value read?
A: -47.3%

Q: With `O=C(Nc1ccc(F)cc1)c1cc2ccccc2o1` as the compound, how does the “hERG current change (%, negative = inhibition) at 10uM” value read?
A: 20%

Q: Which “hERG current change (%, negative = inhibition) at 10uM” value does the source give for `O=C(CCOc1ccccc1)Nc1ccnn1C1CCN(Cc2ccc(O)cc2)CC1` here?
A: -31.3%

Q: With `COc1ccc(NC(=O)CSc2nnc3n2CCCCC3)cc1` as the compound, how does the “hERG current change (%, negative = inhibition) at 10uM” value read?
A: 8.17%

Q: For `C=CCn1c(SCC#N)nc2sc(CC)cc2c1=O`, which “hERG current change (%, negative = inhibition) at 10uM” value is on record?
A: -16.5%

Q: Which “hERG current change (%, negative = inhibition) at 10uM” value does the source give for `COc1cc(S(=O)(=O)NCc2ccncc2)c(OC)cc1Cl` here?
A: 6.57%

Q: `O=C1CC(c2cccnc2)=NN1c1ccc(Cl)cc1Cl` was tested. Which “hERG current change (%, negative = inhibition) at 10uM” value did it give?
A: 12.1%

Q: How did the “hERG current change (%, negative = inhibition) at 10uM” value turn out when `O=C(COC(=O)c1ccc(Cl)c(S(=O)(=O)N2CCCCC2)c1)NCC1CCCO1` (stereo not shown) was run?
A: -14.1%

Q: How did the “hERG current change (%, negative = inhibition) at 10uM” value turn out when `Cc1cccc(S(=O)(=O)NNC(=O)c2cc(-c3ccc(F)cc3)nc3ccccc23)c1` was run?
A: 28.5%

Q: Which “hERG current change (%, negative = inhibition) at 10uM” value does the source give for `CN(C)C(=O)c1cc2cc([N+](=O)[O-])ccc2s1` here?
A: -38.9%

Q: Which “hERG current change (%, negative = inhibition) at 10uM” value does the source give for `Cc1cc(=O)oc2cc(OCc3cc4c(cc3Cl)OCO4)ccc12` here?
A: 8.74%

Q: With `Cc1cccc(N2CCN(Cc3ccc4c(c3)OCO4)CC2)c1C` as the compound, how does the “hERG current change (%, negative = inhibition) at 10uM” value read?
A: 3.83%

Q: How did the “hERG current change (%, negative = inhibition) at 10uM” value turn out when `O=C(c1ccc(Br)o1)N1CCN(CCc2ccncc2)CC1` was run?
A: -69.8%

Q: With `Cc1ccc(C)c(NC(=O)C(c2ccccc2)N2CCOCC2)c1` (stereo not shown) as the compound, how does the “hERG current change (%, negative = inhibition) at 10uM” value read?
A: -10.6%

Q: How did the “hERG current change (%, negative = inhibition) at 10uM” value turn out when `CCCN(CCC)CCNC(=O)CCC(=O)Nc1ccc2nc(N3CCN(C)CC3)cc(C)c2c1` was run?
A: 17.7%

Q: Which “hERG current change (%, negative = inhibition) at 10uM” value does the source give for `Cc1cc(C)c(S(=O)(=O)N2CCN(C(=O)C3COc4ccccc4O3)CC2)c(C)c1` (stereo not shown) here?
A: -17%

Q: With `CN(CC(=O)Nc1ccccc1C(F)(F)F)C(=O)COc1ncnc2ccccc12` as the compound, how does the “hERG current change (%, negative = inhibition) at 10uM” value read?
A: 1.42%

Q: `CC[N+]12CCC(CC1)C(C(O)(c1ccccc1)c1ccccc1)C2.[Br-]` (stereo not shown) was tested. Which “hERG current change (%, negative = inhibition) at 10uM” value did it give?
A: -5.24%

Q: For `N#Cc1ccc(OCC(=O)OCCCOC(=O)COc2ccc(C#N)cc2)cc1`, which “hERG current change (%, negative = inhibition) at 10uM” value is on record?
A: -66.8%

Q: With `CCOC(=O)c1c(NC(=O)C2CCCO2)sc(C(=O)OC(C)(C)C)c1C` (stereo not shown) as the compound, how does the “hERG current change (%, negative = inhibition) at 10uM” value read?
A: 9.29%

Q: `CCCn1c(CNC(=O)Cc2ccccc2)nc2ccccc21` was tested. Which “hERG current change (%, negative = inhibition) at 10uM” value did it give?
A: -21.3%

Q: Which “hERG current change (%, negative = inhibition) at 10uM” value does the source give for `COc1ccc(C(OCC(O)CNCCc2ccccc2)c2ccc(OC)cc2)cc1.O=C(O)C(=O)O` (stereo not shown) here?
A: -63.7%

Q: `Cc1cccc(C)c1NC(=O)COC(=O)c1ccccc1O` was tested. Which “hERG current change (%, negative = inhibition) at 10uM” value did it give?
A: 1.57%

Q: With `CC(C)(C)CN1CCN(Cc2c[nH]c3ccccc23)CC1CCO` (stereo not shown) as the compound, how does the “hERG current change (%, negative = inhibition) at 10uM” value read?
A: 15.5%

Q: How did the “hERG current change (%, negative = inhibition) at 10uM” value turn out when `O=C1CCC(C(=O)N2CCCCCC2)CN1CCc1ccc(Cl)cc1` (stereo not shown) was run?
A: -28.9%

Q: How did the “hERG current change (%, negative = inhibition) at 10uM” value turn out when `CCCn1ncc(CN2CCCC(C(=O)c3cccc(OC(C)C)c3)C2)c1C` (stereo not shown) was run?
A: -48.8%

Q: How did the “hERG current change (%, negative = inhibition) at 10uM” value turn out when `COCCCC1CCN(Cc2cn[nH]c2-c2cc(OC)c(OC)c(OC)c2)CC1` was run?
A: -61.8%

Q: How did the “hERG current change (%, negative = inhibition) at 10uM” value turn out when `CCOc1ccc(NC(=O)CN(C)C(=O)c2cc([N+](=O)[O-])ccc2N2CCOCC2)cc1OCC` was run?
A: -52.5%

Q: With `C#CC[N+]1(CC#Cc2ccccc2)CCCCC1.[I-]` as the compound, how does the “hERG current change (%, negative = inhibition) at 10uM” value read?
A: 2.16%

Q: Which “hERG current change (%, negative = inhibition) at 10uM” value does the source give for `CCOc1ccc(CN2CCN(CCCc3ccccc3)CC2CCO)cc1` (stereo not shown) here?
A: -76%

Q: With `Cc1ccc(S(=O)(=O)N2CCC(C(=O)Nc3ccc(S(=O)(=O)N4CCCC4)cc3)CC2)cc1` as the compound, how does the “hERG current change (%, negative = inhibition) at 10uM” value read?
A: -10.6%

Q: `O=c1oc2cc(Br)ccc2n1Cc1ccccc1` was tested. Which “hERG current change (%, negative = inhibition) at 10uM” value did it give?
A: 18.6%

Q: How did the “hERG current change (%, negative = inhibition) at 10uM” value turn out when `COc1cccc(NC(=O)c2oc3ccccc3c2NC(=O)c2ccc3c(c2)OCO3)c1` was run?
A: 5.18%

Q: Which “hERG current change (%, negative = inhibition) at 10uM” value does the source give for `O=C(NCCCN1CCOCC1)c1ccccc1N1C(=O)[C@@H]2Cc3c([nH]c4ccccc34)C(c3cccc(Cl)c3)N2C1=O` (stereo partly shown) here?
A: -72.3%

Q: For `CCCCc1nnc(SCC(=O)Nc2nccs2)n1CC`, which “hERG current change (%, negative = inhibition) at 10uM” value is on record?
A: 4.93%

Q: With `CC1CCc2nc(NC(=O)CN3CCN(Cc4ccc5c(c4)OCO5)CC3)sc2C1` (stereo not shown) as the compound, how does the “hERG current change (%, negative = inhibition) at 10uM” value read?
A: -66.7%

Q: How did the “hERG current change (%, negative = inhibition) at 10uM” value turn out when `COc1ccccc1OCCCCCCN1CCOCC1.O=C(O)C(=O)O` was run?
A: 0.0271%

Q: With `COc1cccc(CNC(=O)CCC2CCCN(C(=O)C3CCOCC3)C2)c1` (stereo not shown) as the compound, how does the “hERG current change (%, negative = inhibition) at 10uM” value read?
A: 1.51%
